From PubChem BioAssay (NCI) come the findings set out here.

Among the test systems are NCI-H23 lung; NCI-H226 lung; NCI-H322M lung; HOP-62 NSCLC; NCI-H460 lung; HOP-92 NSCLC; NCI-H522 lung; A549/ATCC NSCLC; 786-0 renal; DU-145 prostate; K-562 leukemia; MALME-3M melanoma; MDA-MB-231 breast; RXF 393 renal; SF-268 CNS; SF-295 CNS; SF-539 CNS; UACC-257 melanoma; M14 melanoma; COLO 205 colon.
Experiment in all cases: NCI-60 one-dose screen, 48 h (100 = growth as untreated, 0 = no growth, -100 = all killed)
Settings in all cases: 10 µM unless noted

About 83,000 compounds went through this panel and 20% of them were active in at least one assay; those are over-represented in the sample as a whole.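 Compound tested at a single concentration for 48 hours in 96-well plates; a percent growth value below 10 was scored as active.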 A number with no mark means an inactive call. Active and inactive are the calls of the source.

`CNC(=O)c1cc(Oc2ccc(NC(=O)Nc3ccc(Cl)c(C(F)(F)F)c3)c(F)c2)ccn1`: the growth was -25.8% (active) with NCI-H23 lung; -16.8% (active) in the experiment on NCI-H226 lung; -13.4% (active) in the experiment with NCI-H322M lung; -48.1% (active) in the experiment with HOP-62 NSCLC; -35.4% (active) in the experiment on NCI-H460 lung; -20.1% (active) with HOP-92 NSCLC. The growth with NCI-H522 lung was -69.3% (active); with A549/ATCC NSCLC it was -2.14% (active); in the experiment with 786-0 renal, 3.58% (active); in the experiment with DU-145 prostate it was 14.9%; in the experiment on K-562 leukemia it was -3.75% (active); in the experiment with MALME-3M melanoma, -36.3% (active). For the same molecule, the growth with MDA-MB-231 breast was -57.2% (active); with RXF 393 renal, -31.3% (active); with SF-268 CNS, -30.6% (active); with SF-295 CNS, -47.4% (active); in the experiment with SF-539 CNS it was -71.7% (active); in the experiment with UACC-257 melanoma, -50.3% (active). In addition, in the experiment on M14 melanoma, the growth is -28.1% (active).

Take `FC(F)c1nc2ccccc2n1-c1nc(N2CCOCC2)nc(N2CCOCC2)n1`: the growth is 0.202% (active) in the experiment with NCI-H23 lung; -3.17% (active) in the experiment on NCI-H226 lung; -22.6% (active) in the experiment with NCI-H322M lung; -15.1% (active) in the experiment with HOP-62 NSCLC; 7.27% (active) in the experiment on NCI-H460 lung; -32.2% (active) in the experiment with HOP-92 NSCLC. For the same molecule, the growth in the experiment with NCI-H522 lung was -1.95% (active); with A549/ATCC NSCLC, -17.2% (active); in the experiment with 786-0 renal it was -32.8% (active); in the experiment with DU-145 prostate, 6.49% (active); in the experiment with K-562 leukemia it was 13.1%; in the experiment with MALME-3M melanoma, -26.7% (active). In addition, the growth is 15.7% with MDA-MB-231 breast; -44.5% (active) in the experiment on RXF 393 renal; 2.79% (active) in the experiment on SF-268 CNS; -44.6% (active) in the experiment on SF-295 CNS; -45.3% (active) with SF-539 CNS; -27.3% (active) in the experiment with UACC-257 melanoma. The growth in the experiment on M14 melanoma was 3% (active).

Turning to `COc1cc2c(Oc3ccc4[nH]c(C)cc4c3F)ncnc2cc1OCCCN1CCCC1`, the growth with NCI-H23 lung is 84%; in the experiment on NCI-H226 lung, 57.3%; with NCI-H322M lung, 93%; in the experiment on HOP-62 NSCLC, 79.8%; with NCI-H460 lung it was 96.7%; in the experiment on HOP-92 NSCLC, 95.9%. The growth was 88.3% in the experiment on NCI-H522 lung; 84.5% in the experiment on A549/ATCC NSCLC; 84.6% with 786-0 renal; 96.8% with DU-145 prostate; 71.2% with K-562 leukemia; 101% in the experiment on MALME-3M melanoma. Further, the growth in the experiment with MDA-MB-231 breast was 104%; in the experiment on RXF 393 renal, 74.7%; with SF-268 CNS, 72.2%; with SF-295 CNS, 97.7%; with SF-539 CNS, 45.2%; in the experiment on UACC-257 melanoma, 98.8%. In addition, the growth in the experiment on M14 melanoma is 92.8%.

For `CCOC(=O)Sc1ncnc2nc[nH]c12`, the growth is 64.8% in the experiment with NCI-H23 lung; 37.4% in the experiment on NCI-H226 lung; 40.4% with NCI-H322M lung; 17.2% in the experiment on HOP-62 NSCLC; 71.8% in the experiment on NCI-H460 lung; 12.2% in the experiment on HOP-92 NSCLC. The growth in the experiment with NCI-H522 lung was -18.8% (active); with A549/ATCC NSCLC it was 104%; with 786-0 renal it was 18%; with COLO 205 colon, 103%; in the experiment on DU-145 prostate, 38%; in the experiment on MALME-3M melanoma, 59.2%. Besides, the growth was 45.7% in the experiment with MDA-MB-231 breast; 65.8% in the experiment on SF-268 CNS; 36.8% in the experiment with SF-295 CNS; 36.7% with SF-539 CNS; 13.7% in the experiment with M14 melanoma.

On to `C/C=C/C=N/NC(=S)Nc1ccccc1`, for which the growth in the experiment with NCI-H23 lung is 90.7%; in the experiment on NCI-H226 lung it was 95.8%; in the experiment with NCI-H322M lung, 90.6%; in the experiment with HOP-62 NSCLC, 86%; in the experiment with NCI-H460 lung, 112%; in the experiment with NCI-H522 lung it was 82.7%. In addition, the growth was 79.4% with A549/ATCC NSCLC; 106% in the experiment with 786-0 renal; 101% with COLO 205 colon; 104% with DU-145 prostate; 88.9% in the experiment on K-562 leukemia; 96.5% with MALME-3M melanoma. The growth in the experiment with MDA-MB-231 breast was 89.9%; in the experiment with RXF 393 renal, 119%; with SF-268 CNS, 100%; with SF-295 CNS it was 98.9%; in the experiment with SF-539 CNS it was 89.5%; with UACC-257 melanoma it was 81.1%.

As for `O=C(Nc1cn[nH]c1-c1nc2ccc(CN3CCOCC3)cc2[nH]1)NC1CC1`, the growth in the experiment with NCI-H23 lung was 23.5%; in the experiment with NCI-H226 lung, 6.37% (active); in the experiment on NCI-H322M lung, 37.6%; in the experiment on HOP-62 NSCLC, -9.72% (active); with NCI-H460 lung, 34.4%; in the experiment with NCI-H522 lung, 11.5%. Moreover, the growth is 48.6% with A549/ATCC NSCLC; 13.6% in the experiment on 786-0 renal; -39% (active) in the experiment on COLO 205 colon; 41% in the experiment on DU-145 prostate; 12.7% in the experiment on K-562 leukemia; 51.8% in the experiment on MALME-3M melanoma. In addition, the growth in the experiment on MDA-MB-231 breast is 1.37% (active); in the experiment on RXF 393 renal it was -56.5% (active); in the experiment on SF-268 CNS, 23.8%; in the experiment with SF-295 CNS, -10.5% (active); with SF-539 CNS it was -60.9% (active); in the experiment with UACC-257 melanoma, 59.7%. In addition, the growth in the experiment on M14 melanoma is 34%.

For `CC12O[C@H](C[C@@H](OC(=O)CCC(=O)O)[C@H]1O)n1c3ccccc3c3c4c(c5c6ccccc6n2c5c31)C(=O)NC4=O`, the growth in the experiment with NCI-H23 lung is 12.3%; with NCI-H226 lung, 9.15% (active); in the experiment with NCI-H322M lung it was 34.3%; with HOP-62 NSCLC it was 13.5%; in the experiment with NCI-H460 lung, 20.2%; with NCI-H522 lung, 21%. For the same molecule, the growth is 13.8% in the experiment with A549/ATCC NSCLC; 36.8% in the experiment on 786-0 renal; -16.4% (active) with COLO 205 colon; 41.8% in the experiment on DU-145 prostate; 44.5% with K-562 leukemia; -21.6% (active) in the experiment on MALME-3M melanoma. Besides, the growth was 64.3% in the experiment on MDA-MB-231 breast; -3.02% (active) in the experiment on RXF 393 renal; 46.4% in the experiment with SF-268 CNS; 13.1% with SF-295 CNS; -8.98% (active) in the experiment with SF-539 CNS; -6.7% (active) in the experiment on M14 melanoma.

Consider `CCNC(=O)Nc1nc2ccc(Oc3ccnc(C(=O)NC)c3)cc2s1`, for which the growth with NCI-H23 lung was 90.1%; in the experiment on NCI-H226 lung, 84.5%; in the experiment on NCI-H322M lung, 102%; in the experiment on HOP-62 NSCLC, 76.1%; in the experiment on NCI-H460 lung it was 73.4%; with NCI-H522 lung, 56.6%. The growth is 62.4% in the experiment with A549/ATCC NSCLC; 88.3% in the experiment on 786-0 renal; 56.1% in the experiment on COLO 205 colon; 103% in the experiment on DU-145 prostate; 8.24% (active) in the experiment with K-562 leukemia; 67.3% with MALME-3M melanoma. In addition, the growth with MDA-MB-231 breast was 73%; in the experiment on RXF 393 renal it was 103%; in the experiment with SF-268 CNS, 92.8%; in the experiment on SF-295 CNS, 70.5%; with SF-539 CNS, 77.6%; with UACC-257 melanoma, 87.1%. For the same molecule, the growth with M14 melanoma is 40.7%.
